Screening data deposited in PubChem by National Center for Advancing Translational Sciences (NCATS).
BAZ2B block = qHTS Assay for Inhibitors of BAZ2B; 4.4% of 360,000 active; AID 504333, 2011; AlphaScreen BAZ2B-H3K14Ac peptide displacement; Potency, µM (titrated, usually from 114 µM), inactives show top-dose activity change, negative = inhibition, usual class: inhibitors; note: potency is the fitted concentration of half-maximal effect; % is set by controls: 0 for no effect and ±100 for the full control effect; nearly all actives have a fitted effect of over 60% in size
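AlphaScreen displacement: compounds (up to 110uM) incubated 30 min at room temperature with a preformed 50 nM BAZ2B/50 nM biotinylated H3K14Ac peptide complex in PBS pH 7.4 with Tween-20. Donor and acceptor beads at 10 ug/mL final added, 20 min light-protected before reading.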
PLK1 PBD block = qHTS for Inhibitors of PLK1-PDB (polo-like kinase 1 - polo-box domain): Primary Screen | Serine/threonine-protein kinase PLK1 (Homo sapiens), P53350 | Plk1 PBD binding of FITC phosphopeptide, fluorescence polarization | Potency, µM, for the others: max response, negative = inhibition, actives largely listed as inhibitors | 2.8% of 360,000 active | AID 720504, 2013; note: potency is the fitted concentration of half-maximal effect; series mostly up to about 57 µM; % is set by controls: 0 for no effect and ±100 for the full control effect; nearly all actives have a fitted effect of over 65% in size
KAT2A inh = qHTS Assay for Inhibitors of GCN5L2 | 0.21% of 390,000 active | Histone acetyltransferase KAT2A (Homo sapiens), Q92830 | Potency, µM (highest dose often 58.9 µM), inactives show top-dose activity change, negative = inhibition, most hits filed as inhibitors | GCN5L2 HAT assay, ThioGlo1 CoA-SH fluorescence; note: potency is the fitted concentration of half-maximal effect; % is set by controls: 0 for no effect and ±100 for the full control effect
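Fluorescence readout, Ex340nm/Em540nm: ThioGlo1 (50uM final) reacts with free CoA thiol released as 20nM GCN5L2 acetylates H3(1-25) peptide (75uM) using acetyl-CoA (70uM). Compound and enzyme sat 15 min beforehand; 20 min room-temperature reaction.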
JMJD2A Tudor = qHTS Assay for Inhibitors of JMJD2A-Tudor Domain; Potency, µM (top dose mostly 114 µM), without a hit: at the highest dose activity change, negative = inhibition, usual class: inhibitors; AlphaScreen JMJD2A-Tudor / H3K4me3 peptide binding; Lysine-specific demethylase 4A (Homo sapiens), O75164; 4.4% of 390,000 active; AID 504339, 2011; note: potency is the fitted concentration of half-maximal effect; % is set by controls: 0 for no effect and ±100 for the full control effect; nearly all actives have a fitted effect of over 50% in size
PI5P4K alpha inh = qHTS for Inhibitors of phosphatidylinositol 5-phosphate 4-kinase (PI5P4K) | 1.2% of 330,000 active | max response, % | AID 652105, 2013 | PI5P4Kalpha enzyme, ADP-Glo luminescence, 60 min; active compounds read low; active = max response of -50% or lower; inconclusive = between -30% and -50%; inactive = -30% or higher; note: value at the top dose of about 77 µM; % is set by controls: 0 for no effect and ±100 for the full control effect
Target sequence (P48426 whole entry, looked up): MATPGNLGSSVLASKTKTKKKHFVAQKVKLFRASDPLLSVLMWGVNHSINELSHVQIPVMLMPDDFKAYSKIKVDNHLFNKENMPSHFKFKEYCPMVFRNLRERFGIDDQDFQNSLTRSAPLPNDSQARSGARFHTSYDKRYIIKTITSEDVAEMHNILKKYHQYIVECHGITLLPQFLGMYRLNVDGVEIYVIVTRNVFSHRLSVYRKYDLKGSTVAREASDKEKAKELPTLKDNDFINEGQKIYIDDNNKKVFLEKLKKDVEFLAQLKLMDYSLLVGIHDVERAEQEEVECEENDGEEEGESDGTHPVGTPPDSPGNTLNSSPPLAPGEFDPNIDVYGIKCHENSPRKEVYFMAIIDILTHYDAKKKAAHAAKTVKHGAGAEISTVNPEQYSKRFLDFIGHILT
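Quantitative HTS of the MLSMR library against PI5P4Kalpha with substrate. ATP added last at 5 microM final; room temperature, 60 minutes. Remaining ATP depleted, ADP converted and read as luminescence.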
HP1b chromo inh = HTS for Inhibitors of HP1-beta Chromodomain Interactions with Methylated Histone Tails; Chromobox protein homolog 1 (Homo sapiens), P83916; AlphaScreen HP1-beta / biotin-H3K9me3 peptide binding; Potency, µM (series often up to 114 µM), inactives show at the top dose activity change, negative = inhibition, hits mostly inhibitors; 0.56% of 390,000 active; AID 540317, 2011; note: potency is the fitted concentration of half-maximal effect; nearly all actives have a fitted effect of over 70% in size
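AlphaScreen: HP1-beta (50 nM) preformed 30 min with biotin-H3(1-18)K9me3 peptide (50 nM) in PBS pH 7.4, 0.01% Tween-20. Compound added for 30 min at RT, then streptavidin donor/nickel chelate acceptor beads (10 ug/mL) for 30 min.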
Active calls of the source: *; ? = inconclusive; · = no result shown; [ ] = dose if it differs, or a comment. This is a sample that favours compounds with a hit; in the whole collection about 7% have one here. Unless noted, calls come from the whole dose curve; as a rule, active = well fitted curve in the direction sought with a large enough effect; inconclusive = small, poorly fitted or top-dose-only effect, or another doubt; inactive = no such curve, though single readings can be large; an effect the other way counts as inactive or inconclusive.

SMILES	BAZ2B block	PLK1 PBD block	KAT2A inh	JMJD2A Tudor	PI5P4K alpha inh	HP1b chromo inh
CCOc1cc(/C=C2/C(=O)NC(=O)N(c3ccc(CC)cc3)C2=O)ccc1OC(=O)c1cccs1	50µM*	6µM*	-20%	79µM*	-70*	13%
COc1ccc(C=C2C(=O)NC(=S)NC2=O)cc1OC	·	21µM*	·	22µM*	-50*	?
CN1C2CCCC1CC(=O)C2	·	·	-3%	·	·	·
CCCc1[nH][nH]c(=O)c1C(c1ccccc1)C(C#N)C#N (stereo unspecified)	5%	12µM*	-9%	-27%	-50*	30%
Cc1cc(C)cc(-n2c(C)cc(/C=C3\C(=O)NC(=O)N(C)C3=O)c2C)c1	1%	?	-3%	0%[57.1 µM]	-10	30%
c1ccc(CN2CCCC3(CCNCC3)C2)cc1	·	·	13%	·	·	·
COC(=O)C(O)(c1ccc(NC(=S)NC(=O)c2ccc(Cl)cc2Cl)c(C)c1)C(F)(F)F (stereo unspecified)	-35%	21µM*	-5%	79µM*	-12	-20%
O=[N+]([O-])c1cc(C(F)(F)F)ccc1Cl	-4%	-10%	?	-3%	1	17%
C[S@@](=O)CCCCN=C=S	·	·	-2%	·	·	·
O=C1NS(=O)c2cc([N+](=O)[O-])cc([N+](=O)[O-])c21 (stereo unspecified)	?	24µM*	1%	-14%	-24	44%
C1=CC2C3C=CC(C3)C2C1 (stereo unspecified)	-6%	-5%	-1%	-6%	-2	47%
CNC(=S)S	·	·	4%	·	·	·
Cc1cc(=O)oc2cc3c(cc12)CCCN3	14%	-4%	22µM*	14%	-1	122%
CCCCCCC(=O)OC1CC(C)(C)NC(C)(C)C1	·	·	-29%	·	·	·
CC1CCN(CC(=O)c2ccc3c(c2)OCCO3)CC1	·	-3%	-1%	5µM*	5	?
CCOC(=O)[C@]12Cc3c(cc(OC)c(OC)c3OC)[C@H]1N(C)C(=O)c1cc(OC)ccc12	·	13µM*	·	·	1	·
COC(=O)c1sccc1NC(=O)c1ccc(C#N)cc1	-3%	-22%	?	-12%	2	24%
COc1cccc(Cn2c(=O)oc3ccccc32)c1	11%	0%	-2%	9%	-1	42%
Cc1cc(/C=C2\C(=O)NC(=O)N(c3ccc(Br)cc3)C2=O)c(C)n1C	29%	-2%	-7%	-8%	-3	22%
Cc1ccc(NC(=O)C2CCN(C(=O)c3cnn(-c4ccccc4)c3-n3cccc3)CC2)cc1Cl	-16%	·	-9%	?	·	-5%
CN(C)[C@@H]1C(=O)C(C(N)=O)=C(O)[C@@]2(O)C(=O)C3=C(O)c4c(O)ccc(Cl)c4[C@@](C)(O)[C@H]3C[C@@H]12	18µM*	-15%	-18%	56µM*	-19	18%
Cc1cc(/C=C2/C(=O)NC(=O)N(Cc3ccco3)C2=O)c(C)n1-c1ccccc1	?	?	-17%	50µM*	?	71µM*
CCCCCCCCCCCCCCCC[n+]1ccccc1	·	0%	10%	-9%	-13	65%
O=C(/C=C/c1ccc(Cl)cc1)N[C@@]12CCC(=O)[C@@H]3Oc4c(O)ccc5c4[C@@]31CCN(CC1CC1)C2C5	·	·	1%	·	·	·
